# Assay results as given in PMC5540273 (PLoS ONE, 2017).
# System: VRK2
# 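Also: kd values determined as follow-up on hits from a single-replicate KINOMEscan panel screen.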
row,SMILES,Kd [µM]
1,CC(C)(C)n1cnc2c(N)ncnc21 [SKF-97359],> 10
2,CN(C(=O)c1ccc(-c2cc(-c3c[nH]nc3-c3ccccn3)ccn2)cc1)C1CCOCC1 [GW810083],> 10
3,COc1ccc(Nc2nccc(N3CCC(NC(=O)Nc4cccc(C(C)=O)c4)C3)n2)cc1 (stereo not drawn) [GSK1379731],> 10
